Mito fusion act: blocks mitochondrial division or promotes mitochondrial fusion. S. cerevisiae fusion-defective mutant growth rescue, CellTiterGlo 48 h. Potency, µM (series often up to 46.1 µM), hits mostly activators. hit rate 0.23% among 320,000; note: nearly all actives have a fitted effect of over 45% in size
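Read-out: ATP-based luminescence (CellTiterGlo, 10 min ambient) reporting growth of fusion-defective ts yeast after 48 hours at 37C on glycerol/ethanol YPEG medium in the presence of compound.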
p53 reactivator: restores transcriptional activity of mutant p53; H1299 p53-A138V BP100-luciferase reporter, luminescence, 24 h; hit rate 0.063% among 320,000; Potency, µM (top dose mostly 92.2 µM), hits mostly activators; note: nearly all actives have a fitted effect of over 45% in size
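H1299 (p53-null), stable ts p53-A138V + BP100-Luc; 1000 cells/well, Opti-MEM/10% FBS; cpd 4 pt, 1:5; 24 h, 37 deg C, 5% CO2; detection reagent 10 min RT; luminescence.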
ClpP mod: qHTS Assay for Activators of ClpP | ATP-dependent Clp protease proteolytic subunit (Bacillus subtilis (strain 168)), P80244 | purified B. subtilis ClpP, FRET peptide cleavage, 20 min | Potency, µM (series often up to 57.5 µM) | hit rate 1.9% among 340,000 | AID 651965, 2013; active = well fitted falling curve with a large enough effect; inconclusive = small, poorly fitted or top-dose-only effect; inactive = no such curve, though single readings can be large or run the other way; note: the source files actives as falling curves though it sought activators and does not explain the sign; nearly all actives have a fitted effect of over 65% in size
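FRET quenching reversal measured ClpP activation: 10 microg/mL B. subtilis ClpP at pH 8 with the FRET-FV decapeptide, read at 430 nm after 320 nm excitation. The 20-min minus 0-min signal was scaled between DMSO/no-enzyme wells and ADEP (5.8 microM final).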
uPA generation: inhibitors of cell surface uPA generation. hit rate 0.31% among 330,000. Potency, µM (titrated, usually from 38.3 µM), actives largely listed as inhibitors. cell surface uPA generation assay, qHTS. AID 540303; active = well fitted inhibition curve with a large enough effect; inconclusive = small, poorly fitted or top-dose-only effect; inactive = no such curve, though single readings can be large or run the other way; tested in mouse RAW 264.7 cells; note: nearly all actives have a fitted effect of over 55% in size
B2AR arrestin: recruits beta-arrestin to the human beta2-adrenergic receptor | Potency, µM (titrated, usually from 46.1 µM), most hits filed as activators | hit rate 0.02% among 330,000 | beta-arrestin recruitment to beta2AR, cell-based reporter | P07550 | AID 492947; note: nearly all actives have a fitted effect of over 65% in size
Target sequence (P07550 whole entry, looked up): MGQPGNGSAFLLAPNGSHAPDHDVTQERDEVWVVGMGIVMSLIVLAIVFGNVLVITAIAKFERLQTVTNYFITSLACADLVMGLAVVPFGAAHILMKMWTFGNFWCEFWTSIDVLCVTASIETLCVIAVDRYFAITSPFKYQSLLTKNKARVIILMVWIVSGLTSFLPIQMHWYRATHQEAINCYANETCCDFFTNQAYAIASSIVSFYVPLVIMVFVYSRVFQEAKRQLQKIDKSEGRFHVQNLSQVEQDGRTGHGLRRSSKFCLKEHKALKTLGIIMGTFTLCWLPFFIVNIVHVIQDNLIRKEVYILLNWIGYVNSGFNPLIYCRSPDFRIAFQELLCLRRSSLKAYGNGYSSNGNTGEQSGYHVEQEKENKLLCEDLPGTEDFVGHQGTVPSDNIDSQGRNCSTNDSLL
Giardia killer: Giardia lamblia killing | Giardia lamblia trophozoite viability | hit rate 0.15% among 340,000 | AID 540267 | activity change, % at 7.66 µM, hits read low; in the data active = activity change below about -80%; inconclusive = between about -30% and that limit;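 note: parasites exposed to compound for two days anaerobically before the ATP read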
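Giardia lamblia trophozoites (100 cells/well) were incubated with compounds for 48 h at 37 deg C under anaerobic conditions. Viability was read as ATP content by one-step luminescence after 15-30 min at room temperature.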
A number is an active result; - = inactive; ? = inconclusive; . = not tested or not shown. Sampled rows, rich in hits. Any-hit rate of the full collection: about 2.1%. Unless noted, calls come from the whole dose curve; as a rule, active = well fitted curve in the direction sought with a large enough effect; inconclusive = small, poorly fitted or top-dose-only effect, or another doubt; inactive = no such curve, though single readings can be large; an effect the other way counts as inactive or inconclusive.

SMILES | Mito fusion act | p53 reactivator | ClpP mod | uPA generation | B2AR arrestin | Giardia killer
Cc1c(C(=O)Nc2ccc(F)c(Cl)c2)sc2nc3n(c(=O)c12)CCC3 | . | . | - | . | . | .
CN1C=CC(=C2C(=O)c3ccccc3C2=O)C=C1 | - | - | . | . | - | .
O=c1nc(-c2ccccc2)cc(-c2ccccc2)[nH]1 | - | - | 28.2µM | - | - | -
Cc1[nH]nc2c1C1(CCN(Cc3ccccc3)CC1)C(C#N)=C(N)O2 | - | - | - | - | - | -
O=C(COc1ccc2ccccc2c1)Nc1cccc(C(=O)Nc2ccccc2C(=O)O)c1 | - | - | - | - | - | -
CC(=O)N(c1ccc(Cl)cc1)C1SC(=O)N(c2ccccc2)C1=O (configuration not stated) | . | . | - | . | . | -
O=C(COC(=O)c1ccccc1C(=O)c1ccccc1)Nc1ccc(SC(F)F)cc1 | 15.8µM | - | - | - | - | -
Cc1nc(S(=O)(=O)N2CCN(c3cccc(Cl)c3)CC2)cn1C | . | . | - | . | . | .
CCOC(=O)c1nn(-c2ccc(OCC)cc2)c2nc(CC(C)C)c(C#N)c(=O)n12 | - | - | 22.4µM | - | - | -
Cc1ccc(C(=O)c2c3ccc(C(F)(F)F)cc3[n+]([O-])n2CCCN)cc1 | - | ? | - | - | - | -90
O=C(CSC1=NCCS1)N1CCN(c2ccccc2)CC1 | - | 35.5µM | - | - | - | -
COCc1cc(C)n(CC(=O)Nc2ccccc2C(=O)OC)c(=O)c1C#N | - | - | 17.8µM | - | - | -
COC(=O)Cn1c(C(=O)N2CCCC2)cc2c1C[C@H]1CN(C(=O)c3ccccc3)[C@@](Cc3ccc(OC)cc3)(C(=O)OC)[C@@H]21 | . | . | - | . | . | .
CC(C)CC(=O)NC(c1cccs1)c1ccc2cccnc2c1O (configuration not stated) | - | - | . | - | - | -
COc1cccc(NC(=O)CSc2nccn2C2CCCC2)c1 | . | . | - | . | . | .
COc1cccc(-n2c(SCC(=O)Nc3cc(C)on3)nc3c([nH]c4ccccc43)c2=O)c1 | - | - | - | - | - | -
O=C(CSc1nc2ccccc2o1)N/N=C/c1ccc(O)c(O)c1 | - | ? | - | 6.3µM | - | -
O=[N+]([O-])c1ccc(-c2cc3ccccc3[nH]2)cc1 | . | . | - | . | . | .
CCOc1cccc(-c2cc(=O)[nH][nH]2)c1 | - | - | 14.1µM | - | - | -
CCOC(=O)c1cc(-c2ccc(OC)cc2)nc2c1c(C)nn2CCC#N | - | - | 25µM | - | - | -
CC(=O)NC(c1cccs1)c1cc(F)c2cccnc2c1O (configuration not stated) | ? | - | . | 5µM | ? | -
CC1(C)CC(=O)C2=C(C1)Nc1nc(SCCN3CCOCC3)[nH]c(=O)c1C2c1cccs1 (configuration not stated) | - | - | 32µM | - | - | -
CCOC(=O)c1ccc(NC(=O)Cn2ncc(Cl)c(Cl)c2=O)cc1 | - | - | . | - | - | -
Brc1ccc(N=Nc2ccc3ccccc3n2)cc1 | - | - | . | - | - | -80.7
COCCNC(=O)c1c(N)n(-c2ccccc2)c2nc3ccccc3nc12 | - | - | 18µM | - | - | -
SMILES | Mito fusion act | p53 reactivator | ClpP mod | uPA generation | B2AR arrestin | Giardia killer
CN(C1CCCCC1)S(=O)(=O)c1ccc(F)c(C(=O)Nc2ccc(C(F)(F)F)cc2)c1 | . | . | - | . | . | .
COC(=O)c1ccccc1NC(=O)c1cc(C)nc2c1c(C)nn2-c1ccc(C)cc1 | . | . | - | . | . | .
O=c1nc2ccccc2c2n1CC(CN1CCN(Cc3ccccc3)CC1)N2 (configuration not stated) | - | - | 16µM | - | - | -
Cc1ccc2scc(N3CCCC(C)C3)c(=O)c2c1 (configuration not stated) | . | . | - | . | . | .
O=C(NCCN1CCN(Cc2ccc([N+](=O)[O-])cc2)CC1)C(=O)Nc1ccccc1 | - | - | - | - | - | -
COc1ccccc1CNc1ccc(-c2nc(C)no2)cc1[N+](=O)[O-] | . | . | - | . | . | .
Cc1ccc(Nc2nnc(SCC(=O)c3ccc(Br)s3)s2)c(C)c1 | ? | - | - | - | - | -
CC(=O)OCC(NC(=O)C(CCCCNC(=O)OCc1ccccc1)NC(=O)OC(C)(C)C)C1OC(n2ccc(=O)[nH]c2=O)C(OC(C)=O)C1OC(C)=O (configuration not stated) | . | . | . | . | . | -
COc1ccccc1-c1nnc(NC(=O)C(C)Sc2nncn2C)s1 (configuration not stated) | - | - | - | ? | - | -
CCN(CC)C(=S)SCC(=O)c1ccc(Br)cc1 | 11.2µM | ? | - | - | - | -
CCOC(=O)N=Nc1c2ccccc2c2nc3no[nH]c3nc12 | - | - | . | - | - | -96.4

Screening results as filed in PubChem BioAssay.
